BAZ2B block: BAZ2B (human) inhibition; Q9UIF8; AlphaScreen BAZ2B-H3K14Ac peptide displacement; Potency, µM (top dose mostly 114 µM), for inactives: top-dose activity change, negative = inhibition, hits mostly inhibitors; hit rate 4.4% among 360,000; AID 504333; also: potency is read from the fitted curve at half-maximal effect; % is scaled to controls: 0 for no effect and ±100 for the full control effect; nearly all actives have a fitted effect of over 60% in size
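AlphaScreen luminescence quantifies BAZ2B engagement of H3K14Ac peptide; the protein and biotinylated peptide are both at 50 nM final, buffer PBS pH 7.4 with 0.01% Tween-20, all steps at room temperature.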
CtBP-E1A inh: inhibitors of CtBP/E1A interaction; activity change, % (concentration not given with the values); AlphaScreen GST-E1A/His-CtBP binding, 1536-well; stronger effect = lower value; AID 651724; hit rate 0.49% among 340,000; in the data active = activity change below about -65%; inconclusive = mostly about -30% to -63%; also: % is scaled to controls: 0 for no effect and ±100 for the full control effect
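GST-E1A and His-tagged CtBP (125 nM each as 5X stock) were preincubated with pin-transferred compound for 2 h at 37 °C in the dark, then glutathione donor and nickel acceptor beads were added for 1 h before AlphaScreen reading.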
G9a inh: blocks human histone lysine methyltransferase G9a; Potency, µM (top dose mostly 102 µM), without a hit: top-dose activity, negative = inhibition, most hits filed as inhibitors; hit rate 8.8% among 350,000; G9a H3K9 monomethylation, AlphaScreen, 2 h; AID 504332; Q96KQ7; also: potency is read from the fitted curve at half-maximal effect; % is scaled to controls: 0 for no effect and ±100 for the full control effect; nearly all actives have a fitted effect of over 75% in size
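G9a (20 nM) was preincubated 15 min with compound, then reacted 2 h at room temperature with 500 nM biotin-H3K9 peptide and 20 µM SAM. Monomethyl-H3K9 detected by AlphaScreen using anti-H3K9me1 antibody.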
Six1-Eya2 blk: Six1/Eya2 interaction inhibition | activity change, % (test concentration not listed) | AlphaScreen GST-Six1/His-Eya2 binding, biochemical; stronger effect = lower value | hit rate 0.56% among 360,000 | Q15475+O00167; in the data active = activity change below about -65%; inconclusive = mostly about -30% to -63%; also: % is scaled to controls: 0 for no effect and ±100 for the full control effect
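Homogeneous AlphaScreen proximity assay pairing GST-Six1 with His-tagged Eya2 (added as 5X mix: 250 nM and 500 nM) in 50 mM Tris pH 8.0, 300 mM NaCl, 1 mM TCEP. Glutathione donor and nickel acceptor beads; 1 h, 37 °C, dark.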
HP1b chromo inh: blocks HP1-beta chromodomain binding to methylated histone tails; P83916; AlphaScreen HP1-beta / biotin-H3K9me3 peptide binding; Potency, µM (series often up to 114 µM), for inactives: top-dose activity change, negative = inhibition, hits mostly inhibitors; hit rate 0.56% among 390,000; also: potency is read from the fitted curve at half-maximal effect; nearly all actives have a fitted effect of over 70% in size
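AlphaScreen: HP1-beta (50 nM) preformed 30 min with biotin-H3(1-18)K9me3 peptide (50 nM) in PBS pH 7.4, 0.01% Tween-20. Compound added for 30 min at RT, then streptavidin donor/nickel chelate acceptor beads (10 ug/mL) for 30 min.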
JMJD2A Tudor inh: JMJD2A Tudor domain (human) inhibition | O75164 | AlphaScreen JMJD2A-Tudor / H3K4me3 peptide binding | Potency, µM (doses to about 114 µM), for the others: at the highest dose activity change, negative = inhibition, usual class: inhibitors | hit rate 4.4% among 390,000; also: potency is read from the fitted curve at half-maximal effect; % is scaled to controls: 0 for no effect and ±100 for the full control effect; nearly all actives have a fitted effect of over 50% in size
Numbers without * were called inactive; ? = inconclusive; / = no result shown; ! = not active in a repeat; [ ] = dose if it differs, or a comment. Sampled rows, rich in hits. Any-hit rate of the full collection: about 10%. Unless noted, calls follow the shape of the dose curve; as a rule, active = well fitted inhibition curve with a large enough effect; inconclusive = small, poorly fitted or top-dose-only effect; inactive = no such curve, though single readings can be large or run the other way.

SMILES	BAZ2B block	CtBP-E1A inh	G9a inh	Six1-Eya2 blk	HP1b chromo inh	JMJD2A Tudor inh
C/[N+]([O-])=C\CC(=O)c1ccc(-c2ccccc2)cc1	-27%	0	14µM*	4	-11%	32µM*
COC(=O)c1ccc2[nH]c([C@H](C)O)c([C@H](C)O)c2c1	-35%	-2	45µM*	1	34%	-18%
COc1cc(C(c2c(C)[nH][nH]c2=O)c2c(C)[nH][nH]c2=O)cc(OC)c1OC	-7%	2	-23%	2	-3%	-14%
COc1cccc(-n2c(-c3ccc(Cl)cc3)cc3c2CC(C)(C)CC3=O)c1	8.9µM*	/	?	/	-21%	8.9µM*
Cc1ccc(NC(=O)CN2C(=O)S/C(=C\c3cc(C)n(-c4ccc(C(=O)O)cc4)c3C)C2=O)cc1	50µM*	-2	/	-1	2%	?
O=C1CSC(=S)N1N=Cc1ccc(OCc2ccccc2)cc1	/	-21	/	?	/	/
CCCCN(C)S(=O)(=O)c1ccc(NC2=NS(=O)(=O)c3ccccc32)cc1	0%	/	-18%[59 µM]	/	23%	-9%
C=CCNc1nc(C(=O)OCC(=O)Nc2ccc(S(N)(=O)=O)cc2)cs1	89µM*	-11	-36%	-11	0%	?
Cc1cc(SCC(=O)Nc2cccc(S(=O)(=O)N3CCOCC3)c2)nc2ccccc12	-22%	/	40µM*	-10	33%	-13%
O=S(=O)(c1ccc2c(c1)OCCO2)N1CCN(S(=O)(=O)c2ccc(F)c(F)c2F)CC1	/	/	/	/	/	-10%
CCN(CC)c1ccc(NC(=O)CCCCCN2C(=O)c3ccccc3C2=O)cc1	45µM*	-29	2.5µM*	?	?	25µM*
COC(=O)c1cccc2c1-c1ccccc1/C2=N\NC(N)=O	-7%	/	-8%[2.33 µM]	0	-3%	-15%
Cc1ccccc1OCCn1c(=S)[nH]c2c(N)ncnc21	-24%	/	1.8µM*	-7	?	7.1µM*
O=[N+]([O-])c1cccc(Cl)c1CSc1ccccn1	?	1	45µM*	-4	50%	-5%
COCC(C)NC(=O)c1cc2c(=O)n3cccc(C)c3nc2s1 (centres undefined)	1%	/	15%[59 µM]	/	16%	5%
CCc1nn2c(=O)cc(COc3cccc(NC(=O)c4ccco4)c3)nc2s1	?	-10	/	-2	13%	25µM*
CC1CCN(c2cc(C#N)c(C#N)cc2[N+](=O)[O-])CC1	2%	1	-3%[59 µM]	-2	32%	-2%
Cc1cccc(NC(=O)c2n[nH]c([N+](=O)[O-])c2Br)c1C	-25%	-5	40µM*	-8	43%	-4%
C=C1CN(CC(=O)OC)S(=O)(=O)c2ccccc21	-7%	-24	-11%[59 µM]	-17	-17%	89µM*!
CCOC(=O)c1c(CN2CCN(c3ccccc3)CC2)oc2ccc(O)cc12	?	-13	40µM*	-24	-2%	?
COC(=O)c1ccc(NC(=O)COc2coc(CN3CCc4ccccc43)cc2=O)cc1	?	5	-5%	-1	25%	-10%
COc1ccc(CNS(=O)(=O)c2ccc(C)cc2)cc1	/	10	/	2	58%	-2%
COc1cccc(NC(=O)Cn2c(=O)n(CCC(=O)NCc3ccccc3OC)c(=O)c3ccccc32)c1	-33%	/	-8%[59 µM]	/	7%	-11%
O=C(C1CCCC1)N1CCCC(Nc2ccc(F)cc2)C1 (centres undefined)	-22%	4	?	1	22%	-11%
O=C1CC(c2cccc(O)c2)c2c(nc(SCc3ccccc3F)[nH]c2=O)N1 (centres undefined)	?	/	-13%[59 µM]	/	20%	-13%

Compound activity: PubChem, National Center for Advancing Translational Sciences (NCATS)
